# Where a structure was tested more than once in an assay, its records may differ in their call. Active and inactive are the calls of the source. The calls were made as follows: active = hit-call score of the fitted dose curve at least 0.9, where 1 is the maximum; inactive = score below 0.9.
# Tests used:
# [1] = read-out: Macrophage colony-stimulating factor (MCSF), CSF1 (gene 1435); assay: BSK_hDFCGF_MCSF: BioMAP Diversity Plus: hDFCGF Assay for Macrophage colony-stimulating factor (MCSF) Biomarker Activity (AID 2283060); conditions: primary human foreskin fibroblasts; actives raise or lower the signal
# Outline: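 fibroblasts (human foreskin, primary), 24 h post-dose; M-CSF by ELISA; bidirectional fit, DMSO = baseline.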
# [2] = BSK_hDFCGF_SRB: Viability Assessment in the BioMAP Diversity Plus: hDFCGF Assay (AID 2283061); conditions: primary human foreskin fibroblasts;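 also: cells exposed to compound for 24 h before the read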
# Outline: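 SRB-based viability read on primary human skin fibroblasts at 24 h: TCA fixation, 0.1% dye, 560 nm. Gain or loss of signal is fitted against the DMSO negative control.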
# [3] = read-out: TIMP metallopeptidase inhibitor 1 (TIMP1), TIMP1 (gene 7076); assay: BSK_hDFCGF_TIMP1: BioMAP Diversity Plus: hDFCGF Assay for TIMP metallopeptidase inhibitor 1 (TIMP1) Biomarker Activity (AID 2283062); conditions: primary human foreskin fibroblasts; actives raise or lower the signal
# Outline: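 Bidirectional curve fitting against DMSO baseline yielded this endpoint, based on ELISA detection of TIMP-1 in primary human foreskin fibroblasts exposed to compound for 24 h.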
# [4] = read-out: Monokine induced gamma interferon (MIG), CXCL9 (gene 4283); assay: BSK_hDFCGF_MIG: BioMAP Diversity Plus: hDFCGF Assay for Monokine induced gamma interferon (MIG) Biomarker Activity (AID 2283063); conditions: primary human foreskin fibroblasts; actives raise or lower the signal
# Outline: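 Endpoint derived by bidirectional fitting relative to DMSO; MIG quantified via ELISA in primary human foreskin fibroblasts harvested 24 h after dosing.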
# [5] = read-out: Matrix Metallopeptidase 1 (MMP1), MMP1 (gene 4312); assay: BSK_hDFCGF_MMP1: BioMAP Diversity Plus: hDFCGF Assay for Matrix Metallopeptidase 1 (MMP1) Biomarker Activity (AID 2283064); conditions: primary human foreskin fibroblasts; actives raise or lower the signal
# Outline: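 Primary human foreskin fibroblasts in the hDFCGF system were dosed with test chemical, and MMP1 was measured by ELISA 24 h later. Values come from bidirectional curve fitting against the DMSO baseline.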
# [6] = read-out: Vascular cell adhesion molecule 1 (VCAM1), VCAM1 (gene 7412); assay: BSK_hDFCGF_VCAM1: BioMAP Diversity Plus: hDFCGF Assay for Vascular cell adhesion molecule 1 (VCAM1) Biomarker Activity (AID 2283065); conditions: primary human foreskin fibroblasts; actives raise or lower the signal
# Outline: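 Measured after 24 h chemical treatment of primary human skin fibroblasts, VCAM-1 was detected by ELISA and concentration-response analysed in both directions versus DMSO vehicle.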
# [7] = read-out: Plasminogen activator inhibitor-1 (PAI1), SERPINE1 (gene 5054); assay: BSK_hDFCGF_PAI1: BioMAP Diversity Plus: hDFCGF Assay for Plasminogen activator inhibitor-1 (PAI1) Biomarker Activity (AID 2283066); conditions: primary human foreskin fibroblasts; actives raise or lower the signal
# Outline: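 Human foreskin fibroblast primary cells, 24 h chemical exposure; PAI-1 measured by ELISA. Bidirectional fitting relative to DMSO; parallel cultures stained with SRB for total protein to flag overt cytotoxicity.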
# [8] = read-out: Intercellular Adhesion Molecule 1 (ICAM1), ICAM1 (gene 3383); assay: BSK_KF3CT_ICAM1: BioMAP Diversity Plus: KF3CT Assay for Intercellular Adhesion Molecule 1 (ICAM1) Biomarker Activity (AID 2283067); conditions: primary human keratinocytes with fibroblasts; actives raise or lower the signal
# Outline: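 Bidirectional curve fitting against a DMSO baseline was applied to ICAM-1 ELISA signal from primary human skin co-cultures harvested 24 h after treatment, with SRB staining of parallel wells for overt cytotoxicity.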
# [9] = BSK_KF3CT_SRB: Viability Assessment in the BioMAP Diversity Plus: KF3CT Assay (AID 2283069); conditions: primary human keratinocytes with fibroblasts;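 also: total protein by sulforhodamine B staining as a cytotoxicity measure; read 24 h after compound addition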
# Outline: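 Human primary keratinocyte plus foreskin fibroblast co-culture exposed to chemicals for 24 h. Total protein measured by 0.1% sulforhodamine B staining after 10% TCA fixation, read at 560 nm; bidirectional fitting versus DMSO baseline.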
# [10] = read-out: TIMP metallopeptidase inhibitor 2 (TIMP2), TIMP2 (gene 7077); assay: BSK_KF3CT_TIMP2: BioMAP Diversity Plus: KF3CT Assay for TIMP metallopeptidase inhibitor 2 (TIMP2) Biomarker Activity (AID 2283071); conditions: primary human keratinocytes with fibroblasts; actives raise or lower the signal
# Outline: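 Co-culture of human primary keratinocytes and foreskin fibroblasts, measured 24 h after chemical dosing. TIMP-2 quantified by ELISA and fitted in both directions relative to DMSO. Cytotoxicity checked in parallel cultures by SRB total-protein staining.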
# [11] = read-out: C-C motif chemokine 2 (Homo sapiens) (UniProt P13500); assay: BSK_KF3CT_MCP1: BioMAP Diversity Plus: KF3CT Assay for Monocyte Chemoattractant Protein 1 (MCP1/CCL2) Biomarker Activity (AID 2283073); conditions: primary human keratinocytes with fibroblasts; actives raise or lower the signal
# Outline: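 Biomarker MCP-1 is measured by ELISA in primary human keratinocytes co-cultured with foreskin fibroblasts, 24 h after chemical treatment; DMSO serves as the negative control and activity baseline.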
# [12] = read-out: Matrix Metallopeptidase 9 (MMP9), MMP9 (gene 4318); assay: BSK_KF3CT_MMP9: BioMAP Diversity Plus: KF3CT Assay for Matrix Metallopeptidase 9 (MMP9) Biomarker Activity (AID 2283074); conditions: primary human keratinocytes with fibroblasts; actives raise or lower the signal
# Outline: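 Keratinocyte plus foreskin fibroblast human primary skin co-culture was dosed with chemical and MMP-9 was quantified by ELISA 24 h later. Bidirectional curve fitting used DMSO as negative control and activity baseline.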
# [13] = read-out: urokinase plasminogen activator (uPA), PLAU (gene 5328); assay: BSK_KF3CT_uPA: BioMAP Diversity Plus: KF3CT Assay for urokinase plasminogen activator (uPA) Biomarker Activity (AID 2283075); conditions: primary human keratinocytes with fibroblasts; actives raise or lower the signal
# Outline: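 Human keratinocyte plus foreskin fibroblast primary co-culture exposed to chemical for 24 h. uPA levels were quantified by ELISA, and activity was fitted bidirectionally against a DMSO negative-control baseline.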
# [14] = read-out: CD40, CD40 (gene 958); assay: BSK_LPS_CD40: BioMAP Diversity Plus: LPS Assay for CD40 Biomarker Activity (AID 2283076); conditions: primary human HUVEC with PBMC; actives raise or lower the signal
# Outline: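 Using a multiplexed primary human co-culture (umbilical vein endothelium plus PBMC), CD40 was read by ELISA 24 h after dosing, with cytotoxicity tracked by sulforhodamine B staining of parallel cultures and activity fitted bidirectionally versus DMSO.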
# [15] = read-out: E-selectin (Homo sapiens) (UniProt P16581); assay: BSK_LPS_Eselectin: BioMAP Diversity Plus: LPS Assay for Eselectin Biomarker Activity (AID 2283077); conditions: primary human HUVEC with PBMC; actives raise or lower the signal
# Outline: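 Dose chemical onto LPS-driven HUVEC/PBMC co-culture; after 24 h, run ELISA for E-selectin; fit up- and down-going responses relative to DMSO control.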
# [16] = BSK_LPS_SRB: Viability Assessment in the BioMAP Diversity Plus: LPS Assay (AID 2283079); conditions: primary human HUVEC with PBMC;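 also: total protein by sulforhodamine B absorbance as a cytotoxicity measure; measured one day after compound addition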
# Outline: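 Cytotoxicity endpoint in human endothelial–PBMC co-culture: 24 h exposure, then SRB (0.1%) staining, 560 nm read.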
# [17] = read-out: Interleukin-1 alpha (IL1a), IL1A (gene 3552); assay: BSK_KF3CT_IL1a: BioMAP Diversity Plus: KF3CT Assay for Interleukin-1 alpha (IL1a) Biomarker Activity (AID 2283070); conditions: primary human keratinocytes with fibroblasts; actives raise or lower the signal
# Outline: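 Human keratinocyte plus foreskin fibroblast primary co-culture, sampled 24 h after chemical dosing. IL-1a measured by ELISA; responses fitted bidirectionally against DMSO baseline (negative control), so gain or loss of signal both count.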
# [18] = read-out: Interleukin-8 (IL8), CXCL8 (gene 3576); assay: BSK_LPS_IL8: BioMAP Diversity Plus: LPS Assay for Interleukin-8 (IL8) Biomarker Activity (AID 2283078); conditions: primary human HUVEC with PBMC; actives raise or lower the signal
# Outline: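 In this LPS system, chemical-treated human umbilical vein endothelium/PBMC co-cultures were harvested at 24 h for IL-8 ELISA.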
# [19] = read-out: Transforming growth factor beta 1 (TGFb1), TGFB1 (gene 7040); assay: BSK_KF3CT_TGFb1: BioMAP Diversity Plus: KF3CT Assay for Transforming growth factor beta 1 (TGFb1) Biomarker Activity (AID 2283072); conditions: primary human keratinocytes with fibroblasts; actives raise or lower the signal
# Outline: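 Human keratinocyte/foreskin fibroblast co-culture; TGF-b1 measured by ELISA 24 h after dosing, fitted bidirectionally versus DMSO. Cytotoxicity checked in parallel cultures by total protein (SRB staining, 560 nm).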
# E-selectin (Homo sapiens), sequence (P16581 whole entry, looked up): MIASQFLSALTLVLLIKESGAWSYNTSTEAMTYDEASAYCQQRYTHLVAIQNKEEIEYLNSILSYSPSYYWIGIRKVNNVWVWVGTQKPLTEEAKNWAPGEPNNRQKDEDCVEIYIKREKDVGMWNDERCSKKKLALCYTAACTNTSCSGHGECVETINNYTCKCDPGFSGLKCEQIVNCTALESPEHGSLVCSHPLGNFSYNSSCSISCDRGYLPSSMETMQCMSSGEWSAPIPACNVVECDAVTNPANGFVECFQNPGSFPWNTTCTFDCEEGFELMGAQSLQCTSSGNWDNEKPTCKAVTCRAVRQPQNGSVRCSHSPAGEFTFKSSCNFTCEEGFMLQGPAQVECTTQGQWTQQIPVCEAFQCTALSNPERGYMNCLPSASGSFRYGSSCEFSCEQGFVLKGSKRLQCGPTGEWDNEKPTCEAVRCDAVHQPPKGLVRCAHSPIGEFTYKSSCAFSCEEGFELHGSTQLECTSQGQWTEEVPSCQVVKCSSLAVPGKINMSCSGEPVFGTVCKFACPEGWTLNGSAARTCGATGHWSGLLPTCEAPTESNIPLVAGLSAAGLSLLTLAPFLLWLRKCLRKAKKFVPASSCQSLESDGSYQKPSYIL
structure (smiles),measurement,setting,value
OCC(F)(F)C(F)(F)C(F)(F)C(F)(F)C(F)(F)C(F)F,outcome,[1],inactive
same,outcome,[2],inactive
same,outcome,[3],inactive
same,outcome,[4],inactive
same,outcome,[5],inactive
same,outcome,[6],inactive
same,outcome,[7],inactive
same,outcome,[8],inactive
same,outcome,[9],inactive
same,outcome,[10],inactive
same,outcome,[11],inactive
same,outcome,[12],inactive
same,outcome,[13],inactive
same,outcome,[14],inactive
same,outcome,[15],inactive
same,outcome,[16],inactive
O=S(=O)(OCCOC(F)(F)F)C(F)(F)F,outcome,[1],inactive
same,outcome,[2],inactive
same,outcome,[3],inactive
same,outcome,[4],inactive
same,outcome,[5],inactive
same,outcome,[6],inactive
same,outcome,[7],inactive
same,outcome,[8],inactive
same,outcome,[9],inactive
same,outcome,[17],inactive
same,outcome,[10],inactive
same,outcome,[11],inactive
same,outcome,[12],inactive
same,outcome,[13],inactive
same,outcome,[14],inactive
same,outcome,[15],inactive
same,outcome,[18],inactive
same,outcome,[16],inactive
CCCCNc1ccccc1,outcome,[1],inactive
same,outcome,[2],inactive
same,outcome,[3],inactive
same,outcome,[4],inactive
same,outcome,[5],inactive
same,outcome,[6],inactive
same,outcome,[7],inactive
same,outcome,[8],inactive
same,outcome,[9],inactive
same,outcome,[10],inactive
same,outcome,[19],inactive
same,outcome,[11],inactive
same,outcome,[12],inactive
same,outcome,[13],inactive
same,outcome,[14],inactive
same,outcome,[15],inactive
same,outcome,[16],inactive
CCCCOCCOCCOC(=O)CCCCC(=O)OCCOCCOCCCC,outcome,[1],inactive
same,outcome,[2],inactive
same,outcome,[3],inactive
same,outcome,[4],inactive
same,outcome,[5],inactive
same,outcome,[6],inactive
same,outcome,[7],inactive
same,outcome,[8],inactive
same,outcome,[9],inactive
same,AC50,[17],2190 nM (active)
same,outcome,[10],inactive
same,outcome,[19],inactive
same,outcome,[11],inactive
same,outcome,[12],inactive
same,outcome,[13],inactive
same,outcome,[14],inactive
same,outcome,[15],inactive
same,outcome,[16],inactive
O=P(O)(O)OCCC(F)(F)C(F)(F)C(F)(F)C(F)(F)C(F)(F)C(F)(F)F,outcome,[1],inactive
same,outcome,[2],inactive
same,outcome,[3],inactive
same,outcome,[4],inactive
same,outcome,[5],inactive
same,outcome,[6],inactive
same,outcome,[7],inactive
same,outcome,[8],inactive
same,outcome,[9],inactive
same,outcome,[10],inactive
same,outcome,[11],inactive
same,outcome,[12],inactive
same,outcome,[13],inactive
same,AC50,[14],823 nM (active)
same,outcome,[14],inactive
same,outcome,[15],inactive
same,outcome,[18],inactive
same,outcome,[16],inactive
FC(F)(F)C(F)(F)C(F)(F)C(F)(F)C(F)(F)C(F)(F)CC1CO1 (stereo unspecified),outcome,[1],inactive
same,outcome,[2],inactive
same,outcome,[3],inactive
same,outcome,[4],inactive
same,outcome,[5],inactive
same,outcome,[6],inactive
same,outcome,[7],inactive
same,outcome,[8],inactive
same,outcome,[9],inactive
same,outcome,[17],inactive
same,outcome,[10],inactive
same,outcome,[11],inactive
same,outcome,[12],inactive
same,outcome,[13],inactive
same,outcome,[14],inactive
same,outcome,[15],inactive
same,outcome,[16],inactive
O=C(O)C(F)(OC(F)(F)C(F)(OC(F)(F)C(F)(OC(F)(F)C(F)(F)C(F)(F)F)C(F)(F)F)C(F)(F)F)C(F)(F)F (stereo unspecified),outcome,[1],inactive
same,outcome,[2],inactive
same,outcome,[3],inactive
same,outcome,[4],inactive
same,outcome,[5],inactive
same,outcome,[6],inactive
same,outcome,[7],inactive
same,outcome,[8],inactive
same,outcome,[9],inactive
same,outcome,[10],inactive
same,outcome,[11],inactive
same,outcome,[12],inactive
same,outcome,[13],inactive
same,outcome,[14],inactive
same,outcome,[15],inactive
same,outcome,[18],inactive
same,outcome,[16],inactive

# Reference: PubChem BioAssay (EPA / NIEHS)
